Bioassay records (PubChem BioAssay)
TDP1 cell CPT – DT40-hTDP1 cell growth loss with CPT | actives 12% (n = 420,000) | chicken DT40 Tdp1-/-;hTDP1 cells + 20 nM CPT, ATP luminescence, 48 h | Potency, µM (highest dose often 46.2 µM), for inactives: at the top dose activity change, negative = growth inhibition, hits mostly inhibitors; note: potency is the fitted concentration of half-maximal effect; % is set by controls: 0 for no effect and ±100 for the full control effect; nearly all actives have a fitted effect of over 55% in size
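Chicken DT40 Tdp1-/- cells complemented with human TDP1, 400 cells/well, exposed to compounds plus 20 nM camptothecin for at least 48 h at 37 C; viability read as ATP content by CellTiter-Glo luminescence.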
BCR signal inh – inhibitors of chronic active B-cell receptor signaling. ABC-DLBCL IkBa-CBG/CBR reporter, luminescence ratio, 4 h. Potency, µM (top dose mostly 46.1 µM), for the others: top-dose activity change, negative = inhibition, most hits filed as inhibitors. actives 0.05% (n = 340,000); active = well fitted inhibition curve with a large enough effect in the signal ratio, with a control signal flat, not every such curve was filed as active; inconclusive = small, poorly fitted or top-dose-only effect, or effect the other way, or a change in a side signal; the % refers to the signal ratio;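 note: potency is the fitted concentration of half-maximal effect; plate controls were basal doxycycline-induced cells for no effect and cells given 10 µM MG132 for full effect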
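TMD8 human ABC-DLBCL cells with doxycycline-inducible IκBα–green luciferase fusion and unfused red luciferase, in 0.5% FBS medium; compounds up to 46 uM, 4 h at 37C. Green/red luminescence ratio, filter-overlap corrected, fitted to concentration-response curves.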
DT40 TDP1 no CPT – qHTS for Inhibitors of human tyrosyl-DNA phosphodiesterase 1 (TDP1): qHTS in cells in absence of CPT; DT40 Tdp1-/- hTDP1 cells, no CPT, ATP luminescence, 48 h; Potency, µM (doses to about 46.2 µM), inactives show at the top dose activity change, negative = growth inhibition, usual class: inhibitors; actives 15% (n = 420,000); note: potency is the fitted concentration of half-maximal effect; % is set by controls: 0 for no effect and ±100 for the full control effect; nearly all actives have a fitted effect of over 55% in size
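No-CPT arm: Tdp1-/-;hTDP1 DT40 cells (400/well) plus compounds, incubated ≥48 hr at 37 °C. Readout CellTiter-Glo luminescence.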
SW480 rerep – inducers of DNA re-replication in SW480 colon cancer cells. SW480 DNA re-replication, Hoechst DNA content imaging, 48 h. Potency, µM (highest dose often 46.1 µM), inactives show top-dose re-replication activation, usual class: activators. AID 624297. actives 1.8% (n = 340,000); note: potency is the fitted concentration of half-maximal effect; % of control where 0% means no effect; nearly all actives have a fitted effect of over 55% in size
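Hoechst fluorescence of nuclei (405 nm excitation, 500-530 nm emission) measured by plate-scanning imager after 48 hr compound exposure at 37 C; re-replication scored as increased number of nuclei with elevated intensity.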
MCF10A rereplic – induces DNA re-replication in MCF 10a normal breast cells; MCF 10A DNA re-replication, Hoechst nuclear intensity, 48 h; Potency, µM (doses to about 46.1 µM), for the others: top-dose activity, positive = re-replication, actives largely listed as activators; actives 2.9% (n = 350,000); note: potency is the fitted concentration of half-maximal effect; % of control where 0% means no effect; nearly all actives have a fitted effect of over 50% in size
IL1B secr inh – inhibitors of inflammasome signaling (IL-1 beta secretion); THP-1 LPS/ATP IL-1B secretion, AlphaLISA, 16 h; stronger effect = lower value; activity change, % at 57.5 µM; actives 4.7% (n = 360,000); AID 743279; in the data active = activity change below about -50%; inconclusive = mostly about -30% to -49%; note: % is set by controls: 0 for no effect and ±100 for the full control effect
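Secreted IL-1B measured by AlphaLISA bead assay after 16 h compound exposure of THP-1 cells; compounds (final up to 57.5 uM) added 1 h before LPS (250 ng/mL) and ATP (1.25 mM) stimulation; lower signal means less secretion.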
Numbers without * were called inactive; u = inconclusive; x = not tested or not shown; [ ] = another dose, or the depositor's remark. Most compounds without a hit are left out; they make up all but 19% or so of the library. Unless noted, calls come from the whole dose curve; as a rule, active = well fitted curve in the direction sought with a large enough effect; inconclusive = small, poorly fitted or top-dose-only effect, or another doubt; inactive = no such curve, though single readings can be large; an effect the other way counts as inactive or inconclusive.

SMILES | TDP1 cell CPT | BCR signal inh | DT40 TDP1 no CPT | SW480 rerep | MCF10A rereplic | IL1B secr inh
COc1ccccc1NC(=S)N=Nc1c(O)[nH]c2ccc(Br)cc12 | 2.6µM* | u | 1.5µM* | -1% | u | 0
O=[N+]([O-])c1c(NCCCO)cc(Sc2nc3ccccc3s2)c2nonc12 | 1.3µM* | u | 0.79µM* | u | u | u
Cc1ccc(S(=O)(=O)N2CCN(c3nc(-c4cncnc4)nc4ccccc34)CC2)cc1 | 8.9µM* | x | 10µM* | x | x | x
COCCCNc1nc(NCc2ccccc2OC)c2cnn(C)c2n1 | u | x | 23µM* | x | x | x
CCCNC(=O)c1cnn(-c2ccc(C)c(C)c2)c1C1CCN(C(=O)OC(C)(C)C)CC1 | u | x | 23µM* | x | x | x
COCCNC(=O)c1cccc2c(-c3ccnn3C)coc12 | u | x | u | x | x | 64
Cc1ccccc1NS(=O)(=O)c1cc(C(=O)Nc2ccccc2-c2ccccc2)ccc1Cl | -20% | u | -18% | 25% | u | -14
O=c1[nH]c(C2CCN(S(=O)(=O)/C=C/c3ccccc3)CC2)nc2c1nnn2Cc1ccc(F)cc1 | 21µM* | u | 18µM* | u | 20% | -54*
COCCNC(=O)CSc1ccccc1C(=O)NC1CCCc2ccccc21 (stereo unspecified) | 4% | -4% | -18% | -17% | -3% | 8
C=C(C)Cn1c(=O)c2c(nc3n2CCCN3CCc2ccccc2)n(C)c1=O | u | 5% | 13µM* | -14% | 4% | 6
COc1ccccc1CCNC(=O)c1cc(COc2cccc(C(F)(F)F)c2)on1 | u | -1% | u | -11% | 12% | -8
O=S(=O)(Cc1ccccc1)C(c1ccccc1)S(=O)(=O)Cc1ccccc1 | 3% | x | u | x | x | -17
O=C(/C=C/c1cccc(Br)c1)NCc1ccncc1 | -4% | 8% | 1% | 5% | 9% | -17
COc1ccc(CN(C(=O)c2nsc(Cl)c2Cl)C(C(=O)NC2CCCC2)c2ccc(C)cc2)cc1 (stereo unspecified) | 12µM* | 10% | 15µM* | u | u | -22
O=C(O)C(=Cc1cccc([N+](=O)[O-])c1)c1ccc(Cl)cc1 | u | x | u | 0% | 1% | -5
COc1ccc(NC(=O)C2Cc3c(-c4cccc(NC(C)=O)c4)ccnc3O2)cn1 (stereo unspecified) | 2.6µM* | x | 1.8µM* | x | x | 60
COc1ccc(C2CC(c3cccs3)=NN2S(=O)(=O)c2ccc(C)cc2)cc1 (stereo unspecified) | 23µM* | x | 23µM* | 6% | 14% | -10
Cc1ccc(C)c(N(C(=O)c2csnn2)C(C(=O)NC2CCCC2)c2ccncc2)c1 (stereo unspecified) | 1% | 6% | -7% | 0% | -3% | 3
COC(=O)c1ccccc1NC(=O)/C=N/O | 14% | -20% | 2% | -9% | 0% | 0
CCCCCCCCCc1nc2sc3c(c2c(=O)n1NC(=O)c1ccc([N+](=O)[O-])cc1)CC(C)(C)OC3 | u | 0% | u | 9% | 6.5µM* | 1
CCOC(=O)C1(Cc2cccc(F)c2)CCN(Cc2ccc(COC)o2)CC1 | 23µM* | -7% | 21µM* | 1% | 11% | 0
O=C(CCl)N(CCCNC(=O)C(F)(F)F)c1ccc([N+](=O)[O-])cc1 | 2.6µM* | 16% | 6.5µM* | u | u | -101*
COC(=O)c1ccc(-n2nnc(-c3nsc(NC(=O)c4ccc(Cl)cc4)n3)c2C)cc1 | -18% | x | -4% | x | x | x
O=C(NCc1ccccc1C(F)(F)F)C1CC(c2ccccc2C(F)(F)F)=NO1 (stereo unspecified) | u | -15% | u | 5%[9.22 µM] | 0% | -62*
CC1(C)Cc2c(c(-c3ccco3)nc3sc4c(NCCO)ncnc4c23)CO1 | 23µM* | 21% | 9.2µM* | -152% | 12% | 4
SMILES | TDP1 cell CPT | BCR signal inh | DT40 TDP1 no CPT | SW480 rerep | MCF10A rereplic | IL1B secr inh
CCOC1=C2CN(S(=O)(=O)c3ccc(C)cc3)[C@H](c3ccccc3)C[C@@H]2N(S(=O)(=O)c2ccc(Br)cc2)[C@H](c2ccccc2)C1 | u | x | 12µM* | x | x | -14
C[C@@H]1CN([C@H](C)CO)C(=O)c2cc(NC(=O)Nc3ccc(C(F)(F)F)cc3)ccc2O[C@H]1CN(C)Cc1ccc(Cl)c(Cl)c1 | u | 3% | 21µM* | 28% | u | -80*
Cc1ccc(C)c(NC(=O)CN(C)S(=O)(=O)c2ccccc2)c1 | -12% | u | -26% | -4% | -21% | -18
Cc1ccc(S(=O)(=O)CCC(=O)N(CCN2CCOCC2)c2nc3ccccc3s2)cc1 | 21µM* | -6% | 16µM* | 4% | 14% | -3
O=S1(=O)CC(N2CCN(CCO)CC2)CN1Cc1cn(Cc2cccc(C(F)(F)F)c2)nn1 (stereo unspecified) | -15% | x | -3% | x | x | 23
OC(Cn1cnnc1)c1ccccc1 (stereo unspecified) | 5% | 0% | u | -2% | 8% | 22
Cc1cccc(NC(=O)Cc2nc(-c3c[nH]c(C(=O)N4CCCC4)c3)cs2)c1 | u | -6% | u | 5% | 21% | -14
Cc1cccc(C)c1NC(=O)/C(C#N)=C/c1ccsc1 | u | -15% | u | 1.5µM* | u | -1
CNC(=O)c1c(NC(=O)c2cc(=O)c3cc(C)c(C)cc3o2)sc2c1CCCC2 | -4% | x | -5% | x | x | x
CCC(C)(C)n1nnnc1C(c1cc2ccc(C)cc2[nH]c1=O)N(Cc1cccnc1)Cc1ccco1 (stereo unspecified) | u | -4% | u | u | u | -69*
CCNc1nc(NCC)nc(SCCOC(=O)Nc2ccc(Cl)cc2Cl)n1 | u | -6% | u | -2% | 18µM* | 8
C=C1C(=O)[C@]23C[C@H]1CC[C@H]2[C@]1(C)[C@@H](OC(C)=O)CC[C@@](C)(C(=O)O)[C@H]1C[C@@H]3O | 1µM* | x | 1µM* | x | x | -78*
CCOC(=O)Cn1nc2oc(=O)c(CCN3CCN(c4ccccc4OC)CC3)c(C)c2c1C | 9% | x | 3% | x | x | -3
CCOCCCn1c(=NC(C)=O)c(C(=O)OCC)cc2c(=O)n3ccccc3nc21 | -4% | 5% | 2% | u | 1% | 12
